PubChem BioAssay (NCATS)
Records with an inconclusive call do not appear. Entries that show only a call come without a potency. Values without a mark were called inactive. Calls of active or inactive are those of the source. Calls come from the whole dose curve; as a rule, active = well fitted curve in the direction sought with a large enough effect; inconclusive = small, poorly fitted or top-dose-only effect, or another doubt; inactive = no such curve, though single readings can be large; an effect the other way counts as inactive or inconclusive. Peptide text beside a SMILES is read from it.

Tests used:
[1] = biological target: Cellular tumor antigen p53 (Homo sapiens) (UniProt P04637); assay: Primary qHTS for small molecule compounds that upregulate eGFP-tagged delta133p53alpha (in N-terminal) cells. (AID 2060322); conditions: NCI-H358 eGFP-delta133p53alpha fluorescence, 24 h; activation: stronger effect = higher value; note: nearly all actives have a fitted effect of over 75% in size; note: potency is the fitted concentration of half-maximal effect;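 for activation: cells pre-induced with doxycycline then dosed without doxycycline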
Cellular tumor antigen p53 (Homo sapiens), sequence (P04637 whole entry, looked up): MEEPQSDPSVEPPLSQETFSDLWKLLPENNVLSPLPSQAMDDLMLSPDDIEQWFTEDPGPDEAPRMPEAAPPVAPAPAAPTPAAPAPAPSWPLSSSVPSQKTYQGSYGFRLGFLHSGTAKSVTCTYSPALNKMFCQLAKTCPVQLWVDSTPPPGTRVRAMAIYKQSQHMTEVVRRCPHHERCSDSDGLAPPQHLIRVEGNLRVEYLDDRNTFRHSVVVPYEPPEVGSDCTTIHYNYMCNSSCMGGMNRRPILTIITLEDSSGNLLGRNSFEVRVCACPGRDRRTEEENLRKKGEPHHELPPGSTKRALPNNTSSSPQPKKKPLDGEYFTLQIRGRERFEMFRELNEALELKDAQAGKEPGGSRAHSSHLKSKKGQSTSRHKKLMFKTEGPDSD
How it was run: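 NCI-H358 cells pre-induced 24 h with 10 ng/ml doxycycline for eGFP-delta133p53alpha, plated dox-free and exposed 24 h at 37C to titrated compounds. Fixed, Hoechst-stained; gated GFP peak intensity by laser scanning cytometry, normalized to DMSO (0%) and 57.5 uM 5-azacytidine (100%).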

[2] = biological target: Aldehyde dehydrogenase, mitochondrial (Homo sapiens) (UniProt P05091); assay: qHTS for Inhibitors of the Aldehyde Dehydrogenase Family (ALDH2) Primary screen (AID 2061308); conditions: ALDH2 enzyme inhibition qHTS, 1536-well; series mostly up to 56 µM; note: nearly all actives have a fitted effect of over 55% in size
[3] = biological target: Retinaldehyde dehydrogenase 3 (Homo sapiens) (UniProt P47895); assay: qHTS for Inhibitors of the Aldehyde Dehydrogenase Family (ALDH1A3) Primary screen (AID 2061315); conditions: ALDH inhibition qHTS; series mostly up to 56 µM

SMILES | activation [1] | Potency [2] | Potency [3] | activity change, negative = inhibition [2] | activity change, negative = inhibition [3] | Potency [1]
O=C(/C=C/c1ccc(O)cc1)O[C@@H]1C[C@@](O)(C(=O)O)C[C@@H](O)[C@@H]1O | 3.82% | inactive | inactive |  |  | 
CC1(C)CC[C@]2(C(=O)O[C@@H]3O[C@H](CO[C@@H]4O[C@H](CO)[C@@H](O)[C@H](O)[C@H]4O[C@@H]4O[C@H](CO)[C@@H](O)[C@H](O)[C@H]4O)[C@@H](O)[C@H](O[C@@H]4O[C@H](CO)[C@@H](O)[C@H](O)[C@H]4O)[C@H]3O)CC[C@]3(C)C(=CCC4[C@@]5(C)CC[C@@H](O)[C@@](C)(C(=O)O[C@@H]6O[C@H](CO)[C@@H](O)[C@H](O)[C@H]6O)C5CC[C@]43C)[C@@H]2C1 (stereo partly specified) | -7.63% |  |  | 5.56% [at 11.2 µM] | 9.33% [at 11.2 µM] | 
C=C[C@]1(C)C[C@H](O)[C@H]2C(=C)C(=O)O[C@@H]2[C@H]1C(=C)CO | 17.9% | inactive | inactive |  |  | 
CC1(CO)CC2C(O)C(=O)C3(CO)CC3(C)C2C1 (stereo unspecified) | -2.29% | inactive | inactive |  |  | 
C=C1C(OC(=O)/C(C)=C\C)[C@@]23CCC4[C@@](C)(CCC[C@@]4(C)C(=O)O)C2CC[C@H]1C3OC(C)=O (stereo partly specified) | -28.2% | inactive | inactive |  |  | 
C[C@@H](c1ccccc1)N(C(N)=NC#N)c1cccc2ncccc12 | 2.33% | inactive | inactive |  |  | 
CC(=O)O[C@H]1CC2C(COC(=O)CC(C)C)=CO[C@@H](OC(=O)CC(C)C)C2[C@]12CO2 (stereo partly specified) |  | inactive | inactive |  |  | 10.4 µM (active)
CC(C)=CCC[C@](C)(O[C@@H]1O[C@H](CO)[C@@H](O)[C@H](O)[C@H]1O)[C@H]1CC[C@]2(C)[C@@H]1[C@H](O)CC1[C@@]3(C)CC[C@H](O)C(C)(C)C3[C@@H](O[C@@H]3O[C@H](CO)[C@@H](O)[C@H](O)[C@H]3O)C[C@]12C (stereo partly specified) | 15.3% | inactive | inactive |  |  | 
CC(=O)OC1C(=O)C2C3OCC4=C3[C@@](C)(CC[C@@H]4O)CC[C@]2(C)[C@H]1C(C)C (stereo partly specified) | -14.5% | inactive | inactive |  |  | 
CC1NC(=O)CNC(=O)C(C(C)C)NC(=O)C2CCCN2C(=O)C(C(C)C)NC(=O)C(Cc2c[nH]c3ccccc23)NC1=O (stereo unspecified) (cyclo(GAWVPV); configuration not given here) | 3.57% | inactive | inactive |  |  | 
NC(=O)[C@H]1CCCCc2c1[nH]c1ccc(Cl)cc21 | 15% | inactive | inactive |  |  | 
C[C@@H]1CCC2C(C)(C)[C@H](O)[C@H](O)C[C@]2(C)[C@@]12Cc1c(O)cc3c(c1O2)CN(CCCC(=O)O)C3=O (stereo partly specified) | -3.05% | inactive | inactive |  |  | 
COC(=O)C1=COC(OC2OC(CO)C(O)C(O)C2O)C2C1C=CC2(O)CO (stereo unspecified) | -3.57% | inactive | inactive |  |  | 
C/C=C(\C)C(=O)OC1C2(O)CC3=C4CC(=O)OC(c5ccoc5)C4(C)CCC3C(C)(C2=O)C(C(OC(C)=O)C(=O)OC)C1(C)C (stereo unspecified) | -7.63% | inactive | inactive |  |  | 
CC1(C)OC(=O)C(OCC2CC2)=C1c1ccc(S(C)(=O)=O)cc1 | -2.33% | inactive | inactive |  |  | 
O=C(O)C(O[C@@H]1O[C@H](CO[C@@H]2O[C@H](CO)[C@@H](O)[C@H](O)[C@H]2O)[C@@H](O)[C@H](O)[C@H]1O)c1ccccc1 (stereo partly specified) | -16% | inactive | inactive |  |  | 
CC1=CC(=O)CC2C1(O)CCC(C)C21CC(c2ccoc2)OC1=O (stereo unspecified) | 6.87% | inactive | inactive |  |  | 
O=S(=O)(c1ccccc1)N(CC(F)(F)F)c1ccc(C(O)(C(F)(F)F)C(F)(F)F)cc1 | -3.67% | inactive | inactive |  |  | 
COc1cc(/C=C/C(=O)OC2CC3CCC2(C)C3(C)C)ccc1O (stereo unspecified) | -14.5% | inactive | inactive |  |  | 
Cc1ccc([C@@H]2CC=C(C(=O)O)[C@H](c3ccc(C(C)(C)C)cc3)N2S(=O)(=O)c2ccc(C)cc2)cc1 | -26.3% | inactive | inactive |  |  | 
C=C(C)[C@H]1C[C@@H](O)C(=C)CC[C@@H](O)C(=C)[C@@H](O)C1 | -8.04% | inactive | inactive |  |  | 
C/C=C(\C)C(=O)O[C@@H]1[C@@H](C)[C@]2(O)[C@@H]3C=C(C)C(=O)[C@H]3CC(CO)=C[C@H]2C2C(C)(C)[C@@]21OC(=O)C(C)CC (stereo partly specified) | -1.79% | inactive | inactive |  |  | 
